Measurements from PubChem BioAssay AID720519 (National Center for Advancing Translational Sciences (NCATS), 2013).
Results filed as inconclusive are left out. Entries that show only a call come without a potency. Active and inactive are the calls of the source. Calls come from the whole dose curve; as a rule, active = well fitted activation curve with a large enough effect; inconclusive = small, poorly fitted or top-dose-only effect; inactive = flat fitted curve, though single readings scatter.

Assay: qHTS for Inhibitors of Cell Surface uPA Generation: Confirmatory Assay for Cherry-picked Compounds
How it was run: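 RAW 264.7 cells at 4000/well, incubated overnight, then treated with compounds. After 24 h at 37 C, viability was read by ATPlite luminescence. An increase in signal indicates blocked uPA-dependent LF entry.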
Potency is the fitted concentration of half-maximal effect.

| Compound | Potency |
| --- | --- |
| CCC1Nc2ncnc(N3CCCCC3)c2N(Cc2ccc(Cl)cc2)C1=O (stereo unspecified) | inactive |
| O=C(CCS(=O)(=O)c1ccc2c(c1)NC(=O)CS2)NCc1cccs1 | inactive |
| Cc1ccc(-n2cccc2C(=O)NS(=O)(=O)c2ccc(C)cc2)cc1 | inactive |
| O=C(NNC(=O)c1ncc(Cl)c(Cl)c1Cl)c1ccc(F)cc1 | inactive |
| CC(C)OC(=O)c1ccc(N2CCN(c3ccccc3F)CC2)nc1 | inactive |
| COc1cc(/C=N/NC(=O)c2cc(-c3ccco3)nc3ccccc23)cc(OC)c1O | inactive |
| COc1ccccc1N1CCN(CC(=O)c2c(C)[nH]c3ccccc23)CC1 | inactive |
| O=C(CCCOc1ccc(Cl)cc1Cl)NCc1ccncc1 | inactive |
| C=CC[n+]1c(/C=C/c2ccc(OC(C)=O)c(OC)c2)ccc2ccccc21 | inactive |
| COc1ccccc1N1CCN(C(=O)CCC(=O)N2CCN(c3ccc(F)cc3)CC2)CC1 | inactive |
| Cc1cccc(C)c1NC(=O)c1c(O)c2ccccc2[nH]c1=O | inactive |
| Cc1ccc(S(=O)(=O)Nc2nc(C)cc(N/N=C/c3ccc(O)cc3)n2)cc1 | inactive |
| CCOC(=O)c1c(C)oc2ccc(OC(=O)COc3c(F)c(F)c(F)c(F)c3F)cc12 | inactive |
| CC(=O)c1ccc(NC(=O)CN2CCN(c3ccccc3)CC2)cc1 | inactive |
| CC1(C(=O)OCC(=O)Nc2ccc(Cl)cn2)CC1(Cl)Cl (stereo unspecified) | inactive |
| COc1cc(C(C)=O)ccc1OCc1cn(CC(=O)c2ccc(O)cc2)nn1 | inactive |
| Cc1ccc(S(=O)(=O)NC(=O)Nc2nccs2)cc1 | inactive |
| COc1ccc(CC(=O)Nc2nc(C)cs2)cc1OC | inactive |
| COc1ccccc1NS(=O)(=O)c1cc(NC(=O)CCc2nc3ccccc3c(=O)[nH]2)ccc1C | inactive |
| O=C(NCCS(=O)(=O)N1CCC2(CC1)OCCO2)c1ccc(F)cc1 | inactive |
| NC(=O)c1cc2ccncc2c2ccccc12 | inactive |
| O=C(c1ccc(NC(=S)NCc2ccc(Cl)cc2)cc1)N1CCCCC1 | inactive |
| C[C@H](CO)N1C[C@H](C)[C@H](CN(C)S(=O)(=O)c2cn(C)cn2)Oc2ccc(NC(=O)Nc3ccc(C(F)(F)F)cc3)cc2CC1=O | inactive |
| COCCN(C(=O)CSc1nnc(-c2ccncc2)n1C)c1c(N)n(CC(C)C)c(=O)[nH]c1=O | inactive |
| CN(C)c1cccc(C(=O)N(C)C2CCCN(Cc3ccccc3F)C2)c1 (stereo unspecified) | 20.7 µM (active) |
| CCc1ccccc1NC(=O)CN(C)C(=O)CSc1nnc(Nc2cccc(C)c2C)s1 | inactive |

| Compound | Potency |
| --- | --- |
| COCCN1C(=O)C(=O)/C(=C(/O)c2ccc(S(=O)(=O)N3CCOCC3)cc2)C1c1cccc([N+](=O)[O-])c1 (stereo unspecified) | inactive |
| CN(CC(=O)NCCCn1ccnc1)S(=O)(=O)c1ccc(Cl)cc1 | inactive |
| CC(C)(O)C#Cc1ccc(C(=O)N2CCCC(CCC(=O)NCc3ccccc3F)C2)cc1 (stereo unspecified) | inactive |
| CC(=O)COc1ccc2c(-c3cccc([N+](=O)[O-])c3)cc(=O)oc2c1 | inactive |
| Cc1cc(C)cc(NC(=O)Cc2ccc(NC3=NC4CS(=O)(=O)CC4S3)cc2)c1 (stereo unspecified) | inactive |
| CSCC[C@H](NC(=O)[C@H](Cc1ccccc1)n1c(=O)[nH]c2ccccc2c1=O)C(=O)N1CCC[C@H]1C(=O)O | inactive |
| Cc1nn(-c2ccc(F)cc2)c(C)c1NS(=O)(=O)c1ccc(Cl)cc1 | inactive |
| COc1ccc(-c2sc3ccccc3c2C#CCO)cc1 | inactive |
| Cc1cc(C)nc(N2N=C(C(F)(F)F)CC2=O)n1 | inactive |
| CCOc1cc(/C=C(\C#N)C(=O)NCc2cccnc2)ccc1O | inactive |
| N/C(=N/OC(=O)c1ccccc1F)c1nonc1N | inactive |
| CC(=O)Oc1ccc(OC(C)=O)c(SCCCCCCl)c1 | inactive |
| Cc1ccnc(NC(=O)CCNS(=O)(=O)c2ccc(C)c(C)c2)c1 | inactive |
| CCc1ccccc1N1C(=O)CC(Sc2nccc(C)n2)C1=O (stereo unspecified) | inactive |
| CNC(=S)N1C2CCCC1CC(NC(=O)c1ccc(F)cc1)C2 (stereo unspecified) | inactive |
| COc1ccc(-c2csc(NC(C)c3nc4cc(C(=O)NCCCO)ccc4n3Cc3ccc(C)cc3)n2)cc1 (stereo unspecified) | inactive |
| Cc1oc(-c2ccccc2F)nc1CS(=O)CC(=O)NCc1ccc(F)cc1 (stereo unspecified) | inactive |
| Cc1noc(C)c1COc1ccc(C(=O)N2CCN(S(=O)(=O)c3ccc(Cl)cc3)CC2)cc1 | inactive |
| COCCN(CCOC)c1nc(-c2ccc(C)cc2)nc2ccccc12 | inactive |
| O=C(C[C@H]1C[C@H](C(=O)N2CCOCC2)[C@@]2(CCC3CCCC3)c3[nH]c4cc(-c5ccco5)ccc4c3CCN2C1=O)NCc1cccc(C(F)(F)F)c1 | inactive |
| CNC(=O)[C@@H]1CCC(=O)N1 | inactive |
| CCOc1ccc(C(=O)NCCO)cc1 | inactive |
| COc1ccc(NS(=O)(=O)c2c(C)n(C)c(=O)n(C)c2=O)cc1OC | inactive |
| CN(CCCNC(=O)Cn1cccc1C(=O)c1ccccc1)C1CCCCC1 | inactive |
| CCOc1ccc(-c2n[nH]c(=S)n2Cc2ccccc2)cc1 | inactive |
| Cc1ccc2oc(=O)c3cnn(CC(=O)Nc4ccccc4N4CCN(C)CC4)c3c2c1 | 9.27 µM (active) |

| Compound | Potency |
| --- | --- |
| O=C(c1ccco1)N1CCN(c2ncccn2)CC1 | inactive |
| O=C(/C=C/c1cccc(Oc2ccccc2)c1)N1CCOCC1 | inactive |
| C[C@@H](C(=O)Nc1ccc2ccccc2c1)[C@@H]1C[C@@]1(C)[C@@H](NC(=O)c1cccnc1)c1ccccc1 | inactive |
| OCC1CCCCN1CC(O)COC(c1ccc(F)cc1)c1ccc(F)cc1 (stereo unspecified) | inactive |
| CCN(CC)c1ccc(C=NCCc2ccc(S(N)(=O)=O)cc2)cc1 | inactive |
| CCCC1=NN(C(=O)Cc2ccc(OC)cc2)C(O)(C(F)(F)F)C1 (stereo unspecified) | inactive |
| O=C(CNC(=O)c1ccc(Br)o1)NNC(=O)c1ccccc1 | inactive |
| Cc1nc(C(=O)N2CCC(n3nccc3NC(=O)Nc3ccccc3Cl)CC2)cs1 | inactive |
| CCCOc1ccc(CC2CCC(=O)NC2=O)cc1 (stereo unspecified) | inactive |
| O=C(CN(c1ccccc1F)S(=O)(=O)c1ccccc1)Nc1ccc2c(c1)OCCO2 | inactive |
| O=C1NCCN1C(=O)N(c1ccccc1)c1ccccc1 | inactive |
| O=C(Cn1cnc2c(OCc3ccccc3)ncnc21)NCCCN1CCCC1=O | inactive |
| CC(C)N1CCc2c(sc(NC(=O)Cc3ccccc3)c2C(N)=O)C1 | inactive |
| Cc1ccc2cc(C=O)c(Cl)nc2c1 | inactive |
| C=C(C)C(=O)O[C@H]1C/C(C)=C\C(=O)/C=C(\C)[C@H](O)[C@@H]2OC(=O)C(=C)[C@@H]21 | inactive |
| Cc1ccc(S(=O)(=O)N2CCOCC2)cc1NC(=O)CSc1nc(N)cc(N)n1 | inactive |
| COCCOC(=O)C1=C(C)NC(=O)NC1c1cccc2ccccc12 (stereo unspecified) | inactive |
| O=C(O)CC1(CC(=O)NCc2ccc(Cl)cc2)CCCCC1 | inactive |
| CCCN1CCN(CC(=O)Nc2nncs2)CC1 | inactive |
| O=C(NCC1CCCO1)c1ccc(NC(=O)c2ccc([N+](=O)[O-])cc2)cc1 (stereo unspecified) | inactive |
| CCOCCOc1cc(NCc2ccccc2)c2ncn(C(C)C)c2c1 | inactive |
| Cc1cnc(CNC(=O)CC2C(=O)NCCN2Cc2ccccc2C(F)(F)F)cn1 (stereo unspecified) | inactive |
| COc1cc(C(=O)Nc2nnc(C)s2)cc(OC)c1OC | inactive |
| COc1cc(NC(=O)COC(=O)c2cc(S(=O)(=O)N3CCCCC3)ccc2Cl)c(C)cc1[N+](=O)[O-] | inactive |
